# Data from PMC7862700, “An all-to-all approach to the identification of sequence-specific readers for epigenetic DNA modifications on cytosine”.
# Key:
# Test in all cases: DAPPL (digital affinity profiling via proximity ligation, sequencing); 10 mM Tris-HCl pH 7.5, 50 mM NaCl, 1 mM DTT, 4% glycerol, room temperature, 30 min; GST-TFs on glutathione beads, 16-mer random dsDNA library, 0.1% formaldehyde crosslink after washing; high values mean tight binding
# Settings in all cases: protein: recombinant; tags: N-terminal GST; dsDNA, one strand shown
# [1] = biological target: T1, FLI1 (Homo sapiens, UniProt Q01543 1-452)
# T1 sequence: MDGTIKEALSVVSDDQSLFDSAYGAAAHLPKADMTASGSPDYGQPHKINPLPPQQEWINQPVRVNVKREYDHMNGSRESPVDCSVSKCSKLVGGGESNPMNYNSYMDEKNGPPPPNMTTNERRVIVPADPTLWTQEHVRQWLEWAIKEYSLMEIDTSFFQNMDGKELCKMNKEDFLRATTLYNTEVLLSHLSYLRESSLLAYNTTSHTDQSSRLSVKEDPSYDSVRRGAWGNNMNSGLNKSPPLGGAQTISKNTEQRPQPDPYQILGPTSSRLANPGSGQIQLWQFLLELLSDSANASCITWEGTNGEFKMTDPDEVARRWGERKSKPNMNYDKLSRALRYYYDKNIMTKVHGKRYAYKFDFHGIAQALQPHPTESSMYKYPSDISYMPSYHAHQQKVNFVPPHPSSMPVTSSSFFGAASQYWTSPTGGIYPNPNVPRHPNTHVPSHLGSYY
# Outline: (§1)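 The binding signal reported is, for every hexamer, its read frequency for a factor over its read frequency for the tag-only sample. Reads came from pools of yeast-expressed, GST-fused human transcription factors on glutathione beads, barcoded with DNA and mixed with that sample, which were incubated with 200 nmole of a random double-stranded 16-mer DNA library in Tris/NaCl/DTT/glycerol buffer at room temperature for 30 min. After washing, the pools were crosslinked with 0.1% formaldehyde, proximity-ligated with BsaI/T4 ligase for 1 h at 37 °C, PCR-amplified and sequenced on an Illumina NextSeq500.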
# [2] = biological target: T2, ELK1 (Homo sapiens, UniProt P19419 1-428)
# T2 sequence: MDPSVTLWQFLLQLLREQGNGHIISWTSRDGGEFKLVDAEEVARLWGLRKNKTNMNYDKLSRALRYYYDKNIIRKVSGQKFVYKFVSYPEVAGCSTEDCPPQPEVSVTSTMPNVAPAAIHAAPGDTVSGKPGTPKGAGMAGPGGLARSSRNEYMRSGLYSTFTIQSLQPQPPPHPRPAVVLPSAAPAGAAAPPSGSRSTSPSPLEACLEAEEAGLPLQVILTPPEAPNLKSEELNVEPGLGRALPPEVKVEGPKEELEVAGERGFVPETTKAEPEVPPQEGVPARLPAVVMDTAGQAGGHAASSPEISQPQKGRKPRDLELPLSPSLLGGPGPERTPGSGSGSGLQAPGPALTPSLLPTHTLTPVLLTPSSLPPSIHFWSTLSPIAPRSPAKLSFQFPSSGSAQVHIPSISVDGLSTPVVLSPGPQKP
# Outline: as §1
# [3] = biological target: T3, GABPA (Homo sapiens, UniProt Q06546 1-454)
# T3 sequence: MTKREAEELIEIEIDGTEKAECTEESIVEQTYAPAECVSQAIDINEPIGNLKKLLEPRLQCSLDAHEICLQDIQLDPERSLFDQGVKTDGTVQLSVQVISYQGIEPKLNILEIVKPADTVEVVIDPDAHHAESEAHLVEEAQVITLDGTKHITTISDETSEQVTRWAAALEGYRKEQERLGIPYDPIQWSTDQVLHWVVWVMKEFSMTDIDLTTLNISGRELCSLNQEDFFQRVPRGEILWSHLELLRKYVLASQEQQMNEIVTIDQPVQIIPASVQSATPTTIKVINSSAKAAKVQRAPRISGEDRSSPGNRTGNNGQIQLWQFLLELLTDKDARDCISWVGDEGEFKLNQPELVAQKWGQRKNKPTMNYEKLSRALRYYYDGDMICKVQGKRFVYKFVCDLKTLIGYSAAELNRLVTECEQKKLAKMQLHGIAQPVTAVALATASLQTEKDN
# Outline: as §1
# [4] = biological target: T4, ERG (Homo sapiens, UniProt P11308 1-479)
# T4 sequence: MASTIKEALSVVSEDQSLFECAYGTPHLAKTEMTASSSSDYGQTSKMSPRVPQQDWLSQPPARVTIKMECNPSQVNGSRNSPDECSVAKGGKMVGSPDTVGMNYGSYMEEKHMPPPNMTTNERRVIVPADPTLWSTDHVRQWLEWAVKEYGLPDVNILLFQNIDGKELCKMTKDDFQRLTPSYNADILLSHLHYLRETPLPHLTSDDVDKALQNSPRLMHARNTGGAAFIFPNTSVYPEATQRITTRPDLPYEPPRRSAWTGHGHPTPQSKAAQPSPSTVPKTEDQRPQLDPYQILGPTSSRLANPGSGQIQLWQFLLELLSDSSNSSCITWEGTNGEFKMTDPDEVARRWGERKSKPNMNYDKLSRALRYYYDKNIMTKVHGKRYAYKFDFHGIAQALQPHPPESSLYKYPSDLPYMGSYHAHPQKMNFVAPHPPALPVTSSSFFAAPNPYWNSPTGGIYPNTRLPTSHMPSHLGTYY
# Outline: as §1
# [5] = biological target: ELF1 (Homo sapiens, UniProt P32519 1-619)
# Outline: as §1
# [6] = biological target: T5, EHF (Homo sapiens, UniProt Q9NZC4 1-300)
# T5 sequence: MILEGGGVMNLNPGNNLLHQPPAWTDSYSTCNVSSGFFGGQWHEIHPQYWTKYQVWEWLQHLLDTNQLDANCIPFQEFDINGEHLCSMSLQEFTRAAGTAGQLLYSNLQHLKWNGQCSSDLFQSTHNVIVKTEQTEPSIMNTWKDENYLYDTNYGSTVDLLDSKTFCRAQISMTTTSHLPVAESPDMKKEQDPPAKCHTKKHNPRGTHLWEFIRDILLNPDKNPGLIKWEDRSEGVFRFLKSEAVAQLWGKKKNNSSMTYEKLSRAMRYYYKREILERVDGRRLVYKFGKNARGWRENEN
# Outline: as §1
# [7] = biological target: SPI1 (Homo sapiens, UniProt P17947 1-270)
# Outline: as §1
# [8] = biological target: SPIB (Homo sapiens, UniProt Q01892 1-262)
# Outline: as §1
# [9] = biological target: T6, ELK3 (Homo sapiens, UniProt P41970 1-407)
# T6 sequence: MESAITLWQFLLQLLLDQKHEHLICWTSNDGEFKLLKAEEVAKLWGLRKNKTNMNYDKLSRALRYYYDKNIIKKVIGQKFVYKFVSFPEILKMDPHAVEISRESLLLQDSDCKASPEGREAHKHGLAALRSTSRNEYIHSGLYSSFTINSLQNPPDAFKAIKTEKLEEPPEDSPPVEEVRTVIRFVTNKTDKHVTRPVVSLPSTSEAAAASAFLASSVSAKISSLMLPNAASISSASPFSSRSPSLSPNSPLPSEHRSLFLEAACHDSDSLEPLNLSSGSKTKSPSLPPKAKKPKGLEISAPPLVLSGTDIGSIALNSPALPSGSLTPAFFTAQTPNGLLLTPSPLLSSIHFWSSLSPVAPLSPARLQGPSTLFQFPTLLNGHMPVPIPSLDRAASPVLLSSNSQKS
# Outline: as §1
# Chain of SPIB (Q01892 whole entry): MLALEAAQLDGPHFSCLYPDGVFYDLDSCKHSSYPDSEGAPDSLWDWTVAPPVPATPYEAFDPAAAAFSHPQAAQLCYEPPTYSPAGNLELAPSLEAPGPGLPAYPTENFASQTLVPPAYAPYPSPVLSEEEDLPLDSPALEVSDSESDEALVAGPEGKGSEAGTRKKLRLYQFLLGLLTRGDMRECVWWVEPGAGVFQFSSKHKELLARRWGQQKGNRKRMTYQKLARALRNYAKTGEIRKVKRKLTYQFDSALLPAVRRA
# Chain of ELF1 (P32519 whole entry): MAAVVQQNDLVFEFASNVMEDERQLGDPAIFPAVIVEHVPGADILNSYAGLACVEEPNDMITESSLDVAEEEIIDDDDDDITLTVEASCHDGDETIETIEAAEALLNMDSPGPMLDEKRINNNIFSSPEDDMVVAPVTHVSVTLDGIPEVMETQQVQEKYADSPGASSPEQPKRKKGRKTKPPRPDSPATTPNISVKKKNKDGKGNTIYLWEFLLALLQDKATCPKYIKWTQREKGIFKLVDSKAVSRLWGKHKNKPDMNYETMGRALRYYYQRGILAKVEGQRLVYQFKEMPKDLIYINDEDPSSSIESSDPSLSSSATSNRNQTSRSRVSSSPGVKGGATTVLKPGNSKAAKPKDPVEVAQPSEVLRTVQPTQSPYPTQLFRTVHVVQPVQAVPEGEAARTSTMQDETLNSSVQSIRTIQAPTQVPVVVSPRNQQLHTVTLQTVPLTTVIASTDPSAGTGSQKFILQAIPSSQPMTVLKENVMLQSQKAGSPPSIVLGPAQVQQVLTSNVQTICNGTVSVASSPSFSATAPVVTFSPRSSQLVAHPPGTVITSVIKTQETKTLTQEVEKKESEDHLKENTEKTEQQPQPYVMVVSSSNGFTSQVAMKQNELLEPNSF
sequence,measurement,setting,value
TAATGG,binding signal,[1],"1.26 fold enrichment (6-mer frequency, TF over GST control)"
same,binding signal,[2],"1.35 fold enrichment (6-mer frequency, TF over GST control)"
same,binding signal,[3],"1.24 fold enrichment (6-mer frequency, TF over GST control)"
same,binding signal,[4],"1.22 fold enrichment (6-mer frequency, TF over GST control)"
same,binding signal,[5],"1.32 fold enrichment (6-mer frequency, TF over GST control)"
same,binding signal,[6],"1.25 fold enrichment (6-mer frequency, TF over GST control)"
same,binding signal,[7],"1.28 fold enrichment (6-mer frequency, TF over GST control)"
same,binding signal,[8],"1.37 fold enrichment (6-mer frequency, TF over GST control)"
same,binding signal,[9],"1.31 fold enrichment (6-mer frequency, TF over GST control)"
